This is one part of the list. A number with no mark means an inactive call. Active and inactive are the calls of the source.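 How the source made its calls: active means percent activation above the mean of DMSO-only control wells plus 3 SD of those wells (cut at about 18% in these data); inactive means the rest.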
Biological target: Neuropeptide Y receptor type 1 (Homo sapiens) (UniProt P25929)
Test: human Y1 receptor agonism – cell-based, fluorescence, counter-screen for NPY-Y1 potentiator project, confirmation (AID 1697);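 further: cells challenged with isoproterenol plus Ro 20-1724 with no NPY in test wells; Y1 agonism lowers isoproterenol-driven cAMP and reduces probe fluorescence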
Settings: HEK293 Y1-CNGC, membrane potential fluorescence, agonist mode; at 3.6 µM; hits give high values

Neuropeptide Y receptor type 1 (Homo sapiens), sequence (P25929 whole entry, looked up): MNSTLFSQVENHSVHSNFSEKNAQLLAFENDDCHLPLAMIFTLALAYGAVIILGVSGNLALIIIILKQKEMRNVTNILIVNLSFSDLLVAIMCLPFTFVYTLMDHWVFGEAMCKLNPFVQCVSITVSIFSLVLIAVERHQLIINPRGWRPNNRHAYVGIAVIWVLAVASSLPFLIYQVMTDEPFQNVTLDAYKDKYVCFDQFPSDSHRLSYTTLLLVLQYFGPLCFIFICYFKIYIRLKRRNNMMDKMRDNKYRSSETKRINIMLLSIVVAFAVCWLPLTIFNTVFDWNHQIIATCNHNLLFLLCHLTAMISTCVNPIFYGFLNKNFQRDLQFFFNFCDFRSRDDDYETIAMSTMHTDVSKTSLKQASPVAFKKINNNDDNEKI

Row | SMILES | activation
1 | CSC1=NP(=S)(SC)N(C)c2nc3n(c21)CCC3 (configuration not stated) | 9.49%
2 | Cc1nn(Cc2ccccc2Cl)c(Cl)c1C(=O)OC(C(=O)NC(N)=O)C(C)C (configuration not stated) | 30.6% (active)

Reference: PubChem BioAssay AID1697 (The Scripps Research Institute Molecular Screening Center, 2009)
